PubChem BioAssay (NCATS)
Several values for one entry are separate records, joined by “and”; a condition that tells them apart may be missing. Equal entries are not always repeated. Results filed as inconclusive are left out. Activity calls are given as the source filed them. Unless noted, calls come from the whole dose curve; as a rule, active = well fitted curve in the direction sought with a large enough effect; inconclusive = small, poorly fitted or top-dose-only effect, or another doubt; inactive = no such curve, though single readings can be large; an effect the other way counts as inactive or inconclusive.

Experiments:
[1] = Validation of Assay for Modulators of Lamin A Splicing (AID 1459; active = well fitted curve in the direction sought with a large enough effect in the signal ratio; the % refers to the signal ratio;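 note: cells exposed to compound for two days before reading; 0% is about no effect; ratio rise marks activators and ratio drop marks inhibitors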)
Method in brief: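 S3 HeLa stably expressing lamin A-EGFP splicing minigene and DsRed2, 600 cells/well in Opti-MEM with 2% FBS, treated 48 h at 37C; laser-scanning cytometry gives GFP/RFP total intensity ratio; ancitabine positive control, 0.5% DMSO vehicle.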

[2] = qHTS Assay for Lipid Storage Modulators (AID 1519; calls by dose curve; for activity change, negative = inhibition: % is set by controls: 0 for no effect and ±100 for the full control effect); conditions: Drosophila S3 cells, BODIPY lipid droplet/cell ratio, laser cytometry, cells loaded with oleic acid
Method in brief: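 Cells seeded at 5,000 per well were treated with compounds over a concentration series and loaded with oleic acid (400 uM, as added). Lipid droplet fluorescence (488 nm excitation, 500-530 nm channel) was read by laser-scanning cytometry and normalized to 20 uM Triacsin C.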

[3] = biological target: DNA repair nuclease/redox regulator APEX1 (Homo sapiens) (UniProt P27695); assay: qHTS Validation Assay for Inhibitors of the Human Apurinic/apyrimidinic Endonuclease 1 (APE1) (AID 1705; note: potency is the fitted concentration of half-maximal effect;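 for activity change, negative = inhibition: TAMRA fluorescence gain over two minutes as APE1 cuts a quenched THF abasic duplex; % is set by controls: 0 for no effect and ±100 for the full control effect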)
Method in brief: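 Fluorogenic double-stranded THF abasic-site substrate (5'-TAMRA/3'-BHQ-2), 50 nM final. Enzyme preincubated with compound 15 min at room temperature, then substrate added. Kinetic fluorescence (ex 525/em 598 nm) read three times at 60 s intervals; activity taken as third-minus-first read difference.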

[4] = Counterscreen for APE1 Inhibitors: Fluorescent Dye Displacement Validation Assay (AID 1707);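 note: plate controls were ThO with dsDNA and no compound for no effect and ThO without dsDNA for full effect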
Method in brief: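 Compounds are scored by their ability to displace Thiazole Orange (250 nM) from a 50 nM TAMRA-tagged duplex bearing a tetrahydrofuran abasic site. Buffer is 50 mM Tris-HCl pH7.5, 50mM NaCl, 2 mM MgCl2, 0.01% Tween-20.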

[5] = biological target: Endonuclease 4 (Escherichia coli (strain K12)) (UniProt P0A6C1); assay: Counterscreen for APE1 Inhibitors: qHTS Validation Assay for Inhibitors of Endonuclease IV (AID 1708); note: % is set by controls: 0 for no effect and ±100 for the full control effect
Method in brief: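 Concentration-response counterscreen run identically to the APE1 assay: 15 min room-temperature preincubation of 2 nM enzyme with compound, reaction started with 50 nM quenched abasic DNA, progress taken from kinetic fluorescence.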

[6] = qHTS for differential inhibitors of proliferation of Plasmodium falciparum line 3D7 (AID 1876);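 note: parasite growth measured after three days of culture; 0% = vehicle wells and -100% = reference inhibitor wells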
[7] = qHTS for differential inhibitors of proliferation of Plasmodium falciparum line D10 (AID 1877);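 note: parasites grown with compound for 72 h before DNA staining; plate controls were vehicle wells for no effect and reference inhibitor wells for full effect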
[8] = qHTS for differential inhibitors of proliferation of Plasmodium falciparum line Dd2 (AID 1882); conditions: Potency: Plasmodium falciparum Dd2 proliferation inhibition;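 note: plate controls were DMSO vehicle for no effect and 0.29 µM artemisinin for full effect; nearly all actives have a fitted effect of over 65% in size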
Method in brief: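 Dd2-infected erythrocytes (0.3% parasitemia, 2.5% hematocrit final) incubated with compound 72 h at 37 C, 5% CO2; lysed with saponin/Triton buffer containing SYBR Green I, incubated overnight in the dark, then read by fluorescence (485/535 nm). Normalized to 0.29 uM artemisinin and DMSO.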

[9] = qHTS for differential inhibitors of proliferation of Plasmodium falciparum line HB3 (AID 1886); conditions: Potency: Plasmodium falciparum HB3 proliferation inhibition;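 note: parasites grown with compound for 72 h before SYBR Green readout; plate controls were vehicle for no effect and reference inhibitor for full effect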
[10] = biological target: Ferritin light chain (Equus caballus) (UniProt P02791); assay: qHTS Validation Assay for Identification of Novel General Anesthetics (AID 2323); note: % is set by controls: 0 for no effect and ±100 for the full control effect
Method in brief: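 Horse-spleen apoferritin (10 uM) in PBS with 50% saturated 1-aminoanthracene; compounds pin-transferred, 10 min at room temperature. Fluorescence read at 380/535 nm, normalized to free 1-AMA and 1-AMA/apoferritin values; four-parameter Hill fit.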

[11] = Validation screen for small molecules that induce DNA re-replication in MCF 10A normal breast cells (AID 463097); note: 0% is about no effect; nearly all actives have a fitted effect of over 60% in size
Method in brief: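 MCF 10A cells exposed to compound 48 hr at 37 C, 5% CO2, then Hoechst-stained 40 min. Laser-scanning imaging of nuclear DNA content (405 nm ex, 500-530 nm em); re-replication scored as rise in nuclei with elevated fluorescence intensity.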

[12] = Quantitative high throughput screen for delayed death inhibitors of the malarial parasite plastid, 96 hour incubation (AID 488745); note: % is set by controls: 0 for no effect and ±100 for the full control effect; nearly all actives have a fitted effect of over 70% in size
Method in brief: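 Luciferase-expressing P. falciparum in erythrocytes (2% hematocrit, 0.1% parasitemia) incubated with compound for 96 h at 37 C, 5% CO2, in RPMI 1640 with 0.5% Albumax. Growth inhibition read as decreased luminescence.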

[13] = Quantitative high throughput screen for delayed death inhibitors of the malarial parasite plastid, 48 hour incubation (AID 488752); note: % is set by controls: 0 for no effect and ±100 for the full control effect; nearly all actives have a fitted effect of over 65% in size
Method in brief: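 Erythrocytes infected with firefly luciferase-expressing P. falciparum (2% hematocrit, 0.1% parasitemia) cultured with compound for 48 h at 37 C, 5% CO2, in RPMI 1640/0.5% Albumax. Growth inhibition read as loss of luminescence.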

[14] = biological target: M-phase phosphoprotein 8 (Homo sapiens) (UniProt Q99549); assay: qHTS Validation Assay for Inhibitors for MPP8 Chromodomain Interactions with Methylated Histone Tails (AID 488949); note: nearly all actives have a fitted effect of over 55% in size; note: potency is the fitted concentration of half-maximal effect
Method in brief: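 MPP8 (50 nM) was pre-bound to 50 nM biotinylated H3(1-18)K9me3 peptide in PBS pH 7.4 with 0.01% Tween-20. Compounds were then added for 30 min at room temperature, and complex disruption was read by AlphaScreen with streptavidin donor and nickel-chelate acceptor beads.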

[15] = biological target: Transient receptor potential cation channel subfamily V member 1 (Homo sapiens) (UniProt Q8NER1); assay: HTS Assay for Compounds that Act as Enhancers of the Vanilloid Receptor 1 (AID 488979); note: 0% is about no effect
Method in brief: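 TRPV1-expressing cells loaded with Fluo-8 calcium dye; compounds added and calcium influx read kinetically for 3 min (agonist phase), then capsaicin at EC20 added and read 2 min more for enhancement. Fluorescence ex 480/em 520 nm.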

[16] = biological target: Thyrotropin receptor (Homo sapiens) (UniProt P16473); assay: qHTS Assay for Antagonists of the Thyroid Stimulating Hormone Receptor (AID 488980); note: 0% is about no effect
Method in brief: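 TSHR-transfected HEK293 cells (2000/well) in HEPES-buffered HBSS with 70 uM RO 20-1724 were stimulated with 4 nM TSH (EC80, final) in the presence of compound. cAMP was measured by HTRF competition after lysis and 30 min at RT.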

[17] = biological target: Thyrotropin-releasing hormone receptor (Homo sapiens) (UniProt P34981); assay: qHTS for Small Molecule Agonists and Allosteric Enhancers of Human TRH Receptor: Validation Screen for Agonists (AID 493127;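 active = calcium activation more than 3 SD above the typical response in the agonist read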; note: 0% is about no effect); conditions: TRH receptor agonist cell assay; at 2 µM; stronger effect = higher value
Method in brief: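 TRHR cells loaded with fluo-8 calcium dye; FDSS kinetic fluorescence (Ex 480/Em 530) read at 1 s/cycle after 23 nL compound addition. Agonist-mode calcium response recorded before the 10 nM TRH (EC20) addition.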

[18] = biological target: Galactokinase (Homo sapiens) (UniProt P51570); assay: qHTS Validation Assay for Inhibitors of Human Galactokinase (GALK) (AID 493189); note: 0% is about no effect
Method in brief: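 GALK (5 nM) with 35 uM ATP and 100 uM galactose in HEPES pH 8.0 with MgCl2, NaCl, DTT and BSA. Reaction ran 1 h at room temperature. Residual ATP read by Kinase-Glo Plus luminescence.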

[19] = Validation screen for small molecules that induce DNA re-replication in SW480 colon adenocarcinoma cells (AID 504364); note: 0% is about no effect
Method in brief: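 SW480 cells (250/well) exposed 48 h at 37 C, 5% CO2, then Hoechst-stained 40 min. Nuclear DNA content imaged by fluorescence scanning (405 nm excitation, 500-530 nm emission); re-replication scored as increased nuclei with elevated intensity.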

[20] = biological target: Voltage-gated inwardly rectifying potassium channel KCNH2 (Homo sapiens) (UniProt Q12809); assay: qHTS Assay for Small Molecule Inhibitors of the Human hERG Channel Activity (AID 588834);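 note: top concentration of the series differs between compounds; % is set by controls: 0 for no effect and ±100 for the full control effect; lower thallium flux fluorescence means stronger hERG block; nearly all actives have a fitted effect of over 50% in size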
Method in brief: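 U2OS cells BacMam-transduced with hERG, 2000 cells/well, compound ~10 min at 37 °C before stimulation buffer. FluxOR thallium flux fluorescence read kinetically on FDSS; decrease indicates block; AC50 from Hill fits.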

[21] = measured here: cell count channel max response
[22] = measured here: lipid channel max response

Sequence of Ferritin light chain (Equus caballus) (P02791 2-175 limits assumed): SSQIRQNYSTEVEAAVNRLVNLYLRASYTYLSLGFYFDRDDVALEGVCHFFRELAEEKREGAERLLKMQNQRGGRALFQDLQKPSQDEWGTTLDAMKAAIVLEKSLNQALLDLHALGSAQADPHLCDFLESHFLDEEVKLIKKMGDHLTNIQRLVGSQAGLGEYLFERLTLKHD
Sequence of Transient receptor potential cation channel subfamily V member 1 (Homo sapiens) (Q8NER1 whole entry, looked up): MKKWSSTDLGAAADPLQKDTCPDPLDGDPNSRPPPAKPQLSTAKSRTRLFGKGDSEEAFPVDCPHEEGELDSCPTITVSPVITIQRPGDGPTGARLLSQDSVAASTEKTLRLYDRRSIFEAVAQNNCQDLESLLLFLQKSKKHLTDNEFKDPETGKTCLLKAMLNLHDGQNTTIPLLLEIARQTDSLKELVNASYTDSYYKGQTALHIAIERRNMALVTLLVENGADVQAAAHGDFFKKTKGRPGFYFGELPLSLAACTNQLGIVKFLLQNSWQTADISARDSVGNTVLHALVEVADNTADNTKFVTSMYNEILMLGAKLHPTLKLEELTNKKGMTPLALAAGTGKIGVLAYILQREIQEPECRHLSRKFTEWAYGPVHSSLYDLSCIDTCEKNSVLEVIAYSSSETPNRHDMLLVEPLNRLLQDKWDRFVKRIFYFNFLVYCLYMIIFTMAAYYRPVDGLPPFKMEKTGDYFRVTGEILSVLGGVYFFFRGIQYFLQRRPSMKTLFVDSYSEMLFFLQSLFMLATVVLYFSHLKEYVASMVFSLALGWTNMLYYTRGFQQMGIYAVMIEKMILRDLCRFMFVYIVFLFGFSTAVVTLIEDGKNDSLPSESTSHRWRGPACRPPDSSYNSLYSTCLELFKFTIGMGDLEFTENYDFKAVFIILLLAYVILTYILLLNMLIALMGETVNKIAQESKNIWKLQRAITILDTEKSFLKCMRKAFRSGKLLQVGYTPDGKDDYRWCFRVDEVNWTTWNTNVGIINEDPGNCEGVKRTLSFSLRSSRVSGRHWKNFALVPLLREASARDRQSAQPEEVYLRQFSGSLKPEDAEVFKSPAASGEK
Sequence of Thyrotropin-releasing hormone receptor (Homo sapiens) (P34981 whole entry, looked up): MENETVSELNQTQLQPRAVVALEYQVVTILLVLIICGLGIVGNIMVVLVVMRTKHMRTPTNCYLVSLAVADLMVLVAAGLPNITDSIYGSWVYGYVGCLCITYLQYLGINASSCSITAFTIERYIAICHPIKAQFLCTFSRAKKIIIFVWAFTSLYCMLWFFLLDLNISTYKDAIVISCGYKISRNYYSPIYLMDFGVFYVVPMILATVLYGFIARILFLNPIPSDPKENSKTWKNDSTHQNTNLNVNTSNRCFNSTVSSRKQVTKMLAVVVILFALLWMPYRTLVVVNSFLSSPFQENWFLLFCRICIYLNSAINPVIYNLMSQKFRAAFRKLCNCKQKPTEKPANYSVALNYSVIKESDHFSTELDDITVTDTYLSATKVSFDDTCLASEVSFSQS
Sequence of Thyrotropin receptor (Homo sapiens) (P16473 whole entry, looked up): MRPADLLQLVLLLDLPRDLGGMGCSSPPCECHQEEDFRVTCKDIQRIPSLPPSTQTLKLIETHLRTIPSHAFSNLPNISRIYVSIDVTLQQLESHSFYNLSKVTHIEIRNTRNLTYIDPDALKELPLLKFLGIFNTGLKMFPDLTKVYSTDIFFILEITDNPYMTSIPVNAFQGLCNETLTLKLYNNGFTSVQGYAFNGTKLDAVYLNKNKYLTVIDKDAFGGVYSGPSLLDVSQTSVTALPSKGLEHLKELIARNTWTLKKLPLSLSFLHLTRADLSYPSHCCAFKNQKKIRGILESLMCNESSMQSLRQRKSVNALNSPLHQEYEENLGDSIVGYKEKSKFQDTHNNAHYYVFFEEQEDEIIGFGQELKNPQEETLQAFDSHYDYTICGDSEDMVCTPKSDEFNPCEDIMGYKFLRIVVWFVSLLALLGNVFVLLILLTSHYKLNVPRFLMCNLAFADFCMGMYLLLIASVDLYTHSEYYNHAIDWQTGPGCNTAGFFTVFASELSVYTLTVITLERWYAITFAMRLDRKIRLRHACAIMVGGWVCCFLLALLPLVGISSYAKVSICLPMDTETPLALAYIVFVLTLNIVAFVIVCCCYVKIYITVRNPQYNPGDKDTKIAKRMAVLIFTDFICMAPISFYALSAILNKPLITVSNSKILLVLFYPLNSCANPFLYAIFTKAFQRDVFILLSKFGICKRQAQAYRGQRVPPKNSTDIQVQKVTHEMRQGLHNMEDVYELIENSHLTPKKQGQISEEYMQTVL
Sequence of DNA repair nuclease/redox regulator APEX1 (Homo sapiens) (P27695 whole entry, looked up): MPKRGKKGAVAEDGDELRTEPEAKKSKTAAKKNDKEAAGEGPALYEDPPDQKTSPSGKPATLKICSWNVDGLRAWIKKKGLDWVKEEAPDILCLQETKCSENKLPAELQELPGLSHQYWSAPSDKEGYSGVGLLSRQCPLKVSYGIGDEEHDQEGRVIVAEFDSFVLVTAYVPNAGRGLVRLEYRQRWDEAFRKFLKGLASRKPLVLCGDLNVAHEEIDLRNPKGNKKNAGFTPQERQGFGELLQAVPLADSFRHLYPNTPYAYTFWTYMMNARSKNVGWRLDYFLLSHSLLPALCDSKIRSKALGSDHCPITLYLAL
Sequence of M-phase phosphoprotein 8 (Homo sapiens) (Q99549 whole entry, looked up): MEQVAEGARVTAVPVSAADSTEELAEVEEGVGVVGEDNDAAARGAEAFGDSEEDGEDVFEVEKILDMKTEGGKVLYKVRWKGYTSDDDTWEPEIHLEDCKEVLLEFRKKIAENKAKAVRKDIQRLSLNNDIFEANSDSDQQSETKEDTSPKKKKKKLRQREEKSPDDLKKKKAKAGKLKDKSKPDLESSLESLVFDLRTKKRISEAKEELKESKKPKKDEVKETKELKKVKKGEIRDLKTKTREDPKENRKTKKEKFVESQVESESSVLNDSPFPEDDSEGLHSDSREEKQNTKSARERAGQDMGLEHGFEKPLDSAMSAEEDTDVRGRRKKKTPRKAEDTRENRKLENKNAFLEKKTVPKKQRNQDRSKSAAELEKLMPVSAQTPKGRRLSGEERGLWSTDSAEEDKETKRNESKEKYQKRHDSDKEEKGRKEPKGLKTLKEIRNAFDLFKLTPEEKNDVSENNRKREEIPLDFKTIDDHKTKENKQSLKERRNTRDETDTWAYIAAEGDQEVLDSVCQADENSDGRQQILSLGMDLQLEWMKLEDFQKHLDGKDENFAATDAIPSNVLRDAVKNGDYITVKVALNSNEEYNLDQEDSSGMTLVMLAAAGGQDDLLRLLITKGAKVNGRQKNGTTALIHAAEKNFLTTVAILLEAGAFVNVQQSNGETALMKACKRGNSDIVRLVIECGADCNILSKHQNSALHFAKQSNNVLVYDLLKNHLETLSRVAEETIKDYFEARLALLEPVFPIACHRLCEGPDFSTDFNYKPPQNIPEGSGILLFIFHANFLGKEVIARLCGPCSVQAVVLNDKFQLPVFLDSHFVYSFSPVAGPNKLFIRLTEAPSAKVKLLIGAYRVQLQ
Sequence of Voltage-gated inwardly rectifying potassium channel KCNH2 (Homo sapiens) (Q12809 whole entry, looked up): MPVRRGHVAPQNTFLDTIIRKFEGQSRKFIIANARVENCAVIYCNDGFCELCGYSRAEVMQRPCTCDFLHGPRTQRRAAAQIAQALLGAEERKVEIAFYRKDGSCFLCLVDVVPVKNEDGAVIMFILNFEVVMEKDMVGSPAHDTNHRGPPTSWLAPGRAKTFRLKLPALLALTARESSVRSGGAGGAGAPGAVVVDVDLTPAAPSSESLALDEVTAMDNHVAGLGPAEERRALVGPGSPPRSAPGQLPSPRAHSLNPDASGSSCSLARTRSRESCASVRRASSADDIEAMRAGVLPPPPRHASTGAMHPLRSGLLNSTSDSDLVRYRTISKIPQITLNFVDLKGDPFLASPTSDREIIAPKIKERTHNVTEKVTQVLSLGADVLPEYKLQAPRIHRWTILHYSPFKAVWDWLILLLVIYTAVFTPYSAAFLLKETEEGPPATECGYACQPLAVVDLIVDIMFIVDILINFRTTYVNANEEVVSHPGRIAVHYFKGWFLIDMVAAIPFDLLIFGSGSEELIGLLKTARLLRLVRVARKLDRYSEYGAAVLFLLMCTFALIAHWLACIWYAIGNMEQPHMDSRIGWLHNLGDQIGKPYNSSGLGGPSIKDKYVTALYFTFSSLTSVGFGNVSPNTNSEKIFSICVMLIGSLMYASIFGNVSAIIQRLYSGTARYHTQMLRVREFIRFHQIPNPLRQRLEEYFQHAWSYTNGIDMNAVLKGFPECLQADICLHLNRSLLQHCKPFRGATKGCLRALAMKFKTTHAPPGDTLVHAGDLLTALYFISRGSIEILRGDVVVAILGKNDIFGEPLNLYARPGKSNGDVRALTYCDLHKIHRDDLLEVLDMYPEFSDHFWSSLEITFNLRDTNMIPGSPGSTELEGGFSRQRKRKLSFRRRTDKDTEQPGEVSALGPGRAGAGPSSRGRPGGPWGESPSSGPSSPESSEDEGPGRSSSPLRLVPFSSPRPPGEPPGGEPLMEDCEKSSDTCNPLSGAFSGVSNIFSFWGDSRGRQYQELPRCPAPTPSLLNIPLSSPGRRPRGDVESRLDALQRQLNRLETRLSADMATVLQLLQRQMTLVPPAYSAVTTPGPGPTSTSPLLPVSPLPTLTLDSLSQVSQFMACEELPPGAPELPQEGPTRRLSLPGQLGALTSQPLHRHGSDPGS
Sequence of Galactokinase (Homo sapiens) (P51570 whole entry, looked up): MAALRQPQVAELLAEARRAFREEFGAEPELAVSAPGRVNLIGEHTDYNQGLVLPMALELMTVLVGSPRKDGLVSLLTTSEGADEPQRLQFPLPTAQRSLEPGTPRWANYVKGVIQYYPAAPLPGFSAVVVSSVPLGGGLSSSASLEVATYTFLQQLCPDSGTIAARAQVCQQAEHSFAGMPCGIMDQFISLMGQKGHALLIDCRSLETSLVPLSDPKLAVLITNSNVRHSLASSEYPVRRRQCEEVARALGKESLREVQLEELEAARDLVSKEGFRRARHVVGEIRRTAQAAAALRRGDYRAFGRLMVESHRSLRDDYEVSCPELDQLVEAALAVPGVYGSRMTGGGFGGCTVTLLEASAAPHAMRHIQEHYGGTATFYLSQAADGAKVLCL

C[C@]12CCC(=O)C=C1CC[C@@H]1C2[C@@H](O)C[C@@]2(C)[C@H]1CC[C@]2(O)C(=O)CO (some centres not stated)
2.28% and 8.51%: max response [2, 21]
inactive: outcome [1] | activity change, negative = inhibition ([2]; at 57.5 µM (top of the series)) 0.0073% and -1.01% | Potency [3] | Potency [4] | outcome [5] | Potency [6] | Potency [7] | Potency [8] | Potency [9] | outcome [10] | outcome [11] | Potency [12] | Potency [13] | Potency [14] | outcome [15] | outcome [16] | activation [17] 1% | outcome [18] | outcome [19] | Potency [20]
2.14% and 9.17%: max response [2, 22]

N[C@H](Cc1ccc(O)c(O)c1)C(=O)O
inactive: outcome [1] | Potency [4] | outcome [5] | Potency [6] | Potency [7] | Potency [8] | Potency [9] | outcome [10] | outcome [11] | Potency [12] | Potency [13] | outcome [15] | outcome [16] | activation [17] 0.688% | outcome [18] | outcome [19] | Potency [20]
active: Potency [3] 10 µM | Potency [14] 17.8 µM

NCCC(=O)NCCc1cnc[nH]1
inactive: outcome [1] | activity change, negative = inhibition ([2]; at 25.7 µM (top of the series)) 1.3% | Potency [3] | Potency [4] | outcome [5] | Potency [6] | Potency [7] | Potency [8] | Potency [9] | outcome [10] | outcome [11] | Potency [12] | Potency [13] | Potency [14] | outcome [15] | outcome [16] | activation [17] 1% | outcome [18] | outcome [19] | Potency [20]
15.5%: max response [2, 22]
9.26%: max response [2, 21]

N=C1Sc2ccccc2C2=NCCCN12
-6.86%: max response [2, 21]
active: Potency [14] 10 µM
-8.77%: max response [2, 22]
inactive: outcome [1] | activity change, negative = inhibition ([2]; at 57.5 µM (top of the series)) -3.51% | Potency [3] | Potency [4] | outcome [5] | Potency [6] | Potency [7] | Potency [8] | outcome [10] | outcome [11] | Potency [12] | Potency [13] | outcome [15] | outcome [16] | activation [17] 0.125% | outcome [18] | outcome [19] | Potency [20]

Cc1cn([C@H]2C[C@@H](N=[N+]=[N-])[C@@H](CO)O2)c(=O)[nH]c1=O
inactive: outcome [1] | activity change, negative = inhibition ([2]; at 57.5 µM (top of the series)) 0.117% | Potency [3] | Potency [4] | outcome [5] | Potency [6] | Potency [7] | Potency [8] | Potency [9] | outcome [10] | outcome [11] | Potency [12] | Potency [13] | Potency [14] | outcome [15] | outcome [18] | outcome [19] | Potency [20]
-8.16%: max response [2, 22]
-9.17%: max response [2, 21]

Nc1nc(Nc2ccccc2)nc2c1ncn2[C@@H]1O[C@H](CO)[C@H](O)[C@H]1O
inactive: outcome [1] | activity change, negative = inhibition ([2]; at 57.5 µM (top of the series)) -0.104% | Potency [3] | Potency [4] | outcome [5] | outcome [10] | outcome [11] | Potency [12] | Potency [13] | Potency [14] | outcome [15] | outcome [16] | activation [17] 0.938% | outcome [18] | outcome [19] | Potency [20]
-24.2%: max response [2, 22]
-25.4%: max response [2, 21]
